Drawing on PubChem BioAssay (NCI), this text covers growth for 37 compounds.

The panel holds about 83,000 compounds, 20% with a hit somewhere; the sample as a whole holds those more often.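 96-well plates, one dose, 48 hours. Percent growth reported; active if below 10.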 Values without a mark were called inactive. Active and inactive are the calls of the source.

The first assay has as its system U251 CNS. The assay is described as follows: NCI-60 one-dose screen, 48 h (100 = growth as untreated, 0 = no growth, -100 = all killed). Particulars: 10 µM unless noted.
On to `CCOC(=O)[C@@H](C)C[C@H](Cc1ccccc1)NC(=O)c1csc([C@@H](C[C@H](C(C)C)N(C)C(=O)[C@H](CCC(C)C)NC(=O)[C@H]2CCCCN2C)OC(C)=O)n1`, for which the growth was 2.75% (active).

Turning to `COC(=O)C12CC(NC(=O)c3csc([C@@H](C[C@H](C(C)C)N(C)C(=O)[C@@H](NC(=O)[C@H]4CCCCN4C)C(C)C)OC(C)=O)n3)(C1)C2`, the growth was 20.7%. Same read-out and setting: to `Clc1ccc2nnnn2n1` belongs 34.4%; to `CC[C@H](C)[C@H](NC(=O)[C@H]1CCCCN1C)C(=O)N(C)[C@H](C[C@@H](O)c1nc(C(=O)N[C@@H](Cc2ccccc2)C[C@H](C)C(=O)O)cs1)C(C)C`, 52.9%; to `N#C[S-].[Au+].c1ccc(CN2[CH-]N(Cc3ccccc3)C(c3ccccc3)=C2c2ccccc2)cc1`, 5.57% (active). Take `CCCCCCCCCCCCNC(c1ccccc1)C(O)c1ccccc1` (stereo not drawn): the growth is 32%.

Another assay has as its system PC-3 prostate. Described as above. Particulars: 10 µM unless noted.
As to `COC(=O)[C@@H](C)C[C@H](Cc1ccccc1)NC(=O)c1nc([C@@H](C[C@H](C(C)C)N(C)C(=O)[C@@H](NC(=O)[C@H]2CCCN2C)C(C)C)OC(C)=O)sc1C`, the growth was 17.2%. Turning to `CCCCCSC1C2C(=O)C(Br)=CC13CCNc1c(O)c4c5c(c13)=[N+]2CCC=5C=N4` (stereo not drawn), the growth is -0.922% (active). Same read-out and setting: to `CC1=C(CCCOC(=O)CN)C2=C(C)C3(CC3)[C@@](C)(O)C(=O)C2=C1` belongs 69.4%; to `COC(=O)CC[C@H](Cc1ccccc1)NC(=O)c1csc([C@@H](C[C@H](C(C)C)N(C)C(=O)[C@@H](NC(=O)[C@H]2CCCCN2C)C(C)C)OC(C)=O)n1`, 39.8%; to `COC(=O)CC12CC(NC(=O)c3csc([C@@H](C[C@H](C(C)C)N(C)C(=O)[C@@H](NC(=O)[C@H]4CCCCN4C)C(C)C)OC(C)=O)n3)(C1)C2`, 30.2%.

As for `O=C1CNC(c2ccccc2)c2cc(Cl)ccc2N1` (stereo not drawn), the growth is 99.3%.

Consider `CC1(C)N=C(N)N=C(N)N1c1cccc(CCCCc2ccc(Cl)c(S(=O)(=O)F)c2)c1`, for which the growth was 24.1%. The same measure, in the same setting: for `CC(=O)O[C@H](C[C@H](C(C)C)N(C)C(=O)[C@@H](NC(=O)[C@H]1CCCCN1C)C(C)C)c1nc(C(=O)N[C@@H](Cc2ccccc2)C[C@H](C)C(=O)O)c(C(C)C)s1` the value was 29.9%; for `COC(=O)[C@@H](C)C[C@H](Cc1ccccc1)NC(=O)c1csc(CC[C@H](C(C)C)N(C)C(=O)[C@@H](NC(=O)[C@H]2CCCCN2C)C(C)C)n1`, 27.6%; for `CCOP(=O)(NC[C@H]1O[C@](O)(CO)[C@@H](O)[C@@H]1O)OCC`, 85.9%. Still for that read-out and setting: for `COc1cc([C@@H]2c3cc4c(cc3[C@H](OC(C)=O)[C@H]3COC(=O)[C@H]23)OCO4)cc(OC)c1OC` the value was 30.2%; for `COC(=O)[C@@H](C)C[C@H](Cc1cn(C)c2ccccc12)NC(=O)c1csc([C@@H](C[C@H](C(C)C)N(C)C(=O)[C@@H](NC(=O)[C@H]2CCCCN2C)C(C)C)OC(C)=O)n1`, 24.3%; for `CCOC(=O)[C@@H](C)C[C@H](Cc1ccccc1)NC(=O)c1csc([C@@H](C[C@H](C(C)C)N(C)C(=O)[C@@H](NC(=O)[C@H]2CCCCN2C)C(C)(C)C)OC(C)=O)n1`, 21.1%. As for `CC1=C(CCCNS(C)(=O)=O)C2=C(C)C3(CC3)[C@@](C)(O)C(=O)C2=C1`, the growth was 6.58% (active).

Regarding `COC(=O)[C@@H](C)C[C@H](Cc1ccccc1)NC(=O)c1cccc([C@@H](C[C@H](C(C)C)N(C)C(=O)[C@@H](NC(=O)[C@H]2CCCCN2C)C(C)C)OC(C)=O)n1`, the growth was 28.7%. Still for that read-out and setting: to `CNC(=O)Oc1ccc(C(C)(C)C)cc1OC(=O)NC` belongs 94%; to `CC1(C)C(C(=O)c2cn(CCCCF)c3ccccc23)C1(C)C`, 85%.

Take `CC(=O)O[C@H](C[C@H](C(C)C)N(C)C(=O)[C@@H](NC(=O)[C@H]1CCCCN1C)C(C)C)c1nc(C(=O)NC2CCC(C(=O)O)CC2)cs1` (stereo partly drawn): the growth was 48.5%.

Turning to `CCCC[C@H](NC(=O)[C@H]1CCCN1C)C(=O)N(C)[C@H](C[C@@H](OC(C)=O)c1nc(C(=O)N[C@@H](Cc2ccccc2)C[C@H](C)C(=O)OCC)cs1)C(C)C`, the growth is 13%. On the same count and under the same terms, for `CCOC(=O)[C@@H](C)C[C@H](Cc1ccccc1)NC(=O)c1csc([C@@H](C[C@H](C(C)C)N(C)C(=O)CNC(=O)[C@H]2CCCCN2C)OC(C)=O)n1` the value was 22.7%; for `COc1ccc([As]=[As]c2ccc(OC)c(NCS(=O)(=O)O)c2)cc1NCS(=O)(=O)O` (stereo not drawn), 32.5%.

Regarding `CC1=C(CCCOC(=O)[C@H](N)CC(C)C)C2=C(C)C3(CC3)[C@@](C)(O)C(=O)C2=C1`, the growth is 28.5%. On to `O=[N+]([O-])c1cc(I)cc([N+](=O)[O-])c1`, for which the growth was 92.5%. The same measure, in the same setting: to `CC(=O)OC[C@]1(C)C=C2C(=O)[C@](C)(O)C3(CC3)C(C)=C2[C@H]1OC(=O)N(C)CCN(C)C(=O)OC(C)(C)C` belongs -21.4% (active); to `CC[C@H](C)[C@H](NC(=O)[C@H]1CCCCN1C)C(=O)N(C)[C@H](CCc1nc(C(=O)N[C@@H](Cc2ccccc2)C[C@H](C)C(=O)OC)cs1)C(C)C`, 24.3%. The same measure, in the same setting: to `COc1ccc(Nc2ccc([N+](=O)[O-])cc2[N+](=O)[O-])cc1CN(CCCl)CCCl` belongs 46.8%. As to `COC(=O)CCc1c[nH]c2ccc(N(CCCl)CCCl)cc12`, the growth was 65.3%.

For `Nc1c(F)cc(-c2nc3cc(F)ccc3[se]2)cc1F`, the growth is 72.1%. Still for that read-out and setting: for `COC(=O)[C@@]1(C)CC[C@]2(C)CC[C@]3(C)C4=CC=C5C(=CC(=O)C(O)=C5C)[C@]4(C)CC[C@@]3(C)[C@@H]2C1` the value was -88.5% (active); for `COC(=O)[C@@H](C)C[C@H](Cc1ccccc1)NC(=O)c1nc([C@@H](C[C@H](C(C)C)N(C)C(=O)[C@@H](NC(=O)[C@H]2CCCCN2C)C(C)C)OC(C)=O)sc1C`, 28.9%; for `CC(=O)O[C@H](C[C@H](C(C)C)N(C)C(=O)[C@@H](NC(=O)[C@H]1CCCN1C)C(C)C)c1nc(C(=O)N[C@@H](Cc2ccccc2)C[C@H](C)C(=O)O)c(C)s1`, 19.2%. Regarding `CCOC(=O)[C@@H](C)C[C@H](Cc1ccccc1)NC(=O)c1csc([C@@H](C[C@H](C(C)C)N(C)C(=O)[C@H](CCC(C)C)NC(=O)[C@H]2CCCCN2C)OC(C)=O)n1`, the growth is 13.7%.

As to `COC(=O)C12CC(NC(=O)c3csc([C@@H](C[C@H](C(C)C)N(C)C(=O)[C@@H](NC(=O)[C@H]4CCCCN4C)C(C)C)OC(C)=O)n3)(C1)C2`, the growth is 23%.

Take `Clc1ccc2nnnn2n1`: the growth was 25.7%. As to `CC[C@H](C)[C@H](NC(=O)[C@H]1CCCCN1C)C(=O)N(C)[C@H](C[C@@H](O)c1nc(C(=O)N[C@@H](Cc2ccccc2)C[C@H](C)C(=O)O)cs1)C(C)C`, the growth is 81.2%. Consider `N#C[S-].[Au+].c1ccc(CN2[CH-]N(Cc3ccccc3)C(c3ccccc3)=C2c2ccccc2)cc1`, for which the growth was 7.2% (active). Still for that read-out and setting: to `CCCCCCCCCCCCNC(c1ccccc1)C(O)c1ccccc1` (stereo not drawn) belongs 79.2%.
